High-throughput results: PubChem, Broad Institute
The entries come from a sample that favours hits as a whole.
ROS inducer – cancer cell ROS induction. AID 624156. ROS induction (% of piperlongumine), % at 10 µM. 46,000 tested, 2% active. U2OS ROS induction, H2DCF-DA fluorescence; in the data active = ROS induction above about 79%, passing the limit was not always enough;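 also: 0% = DMSO vehicle median and 100% = reference compound median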
* marks the source's active call; other numbers are inactive results.

SMILES	ROS inducer
C=C1C(=O)O[C@H]2C3=C(C)CCC[C@]3(C)C(=O)C[C@@H]12	84*
C[C@H](CO)N1C[C@H](C)[C@H](CN(C)S(=O)(=O)c2cn(C)cn2)Oc2ncc(C#Cc3ccccc3)cc2C1=O	120*
Cc1cc(I)ccc1NC(=O)Cn1c([N+](=O)[O-])cnc1C	4
C[C@H]1CN([C@@H](C)CO)C(=O)c2cccc(NC(=O)Nc3ccc4c(c3)OCO4)c2O[C@@H]1CN(C)Cc1ccc(C(=O)Nc2ccccc2N)cc1	123*
C=CCNC(=O)[C@@H]1[C@H]2C(=O)O[C@H](c3ccccc3)[C@H](c3ccccc3)N2[C@H](c2ccccc2OCCO)[C@@]12C(=O)N(C(=O)OCCOC)c1ccc(C#CC3=CCCCC3)cc12	58
C[C@@H]1CN([C@H](C)CO)C(=O)Cc2cc(NS(=O)(=O)c3cn(C)cn3)ccc2O[C@@H]1CN(C)Cc1ccc(Oc2ccccc2)cc1	80*
NC(=O)COc1ccc(NC(=O)c2cncc(Br)c2)cc1	-12
Cc1cccc(C)c1NC1=NC(C)(CO)CS1 (stereo unspecified)	1
COC(=O)c1ccccc1NC(=O)COc1ccc(I)cc1	9
C[C@H]1CN([C@@H](C)CO)C(=O)c2cccc(NC(=O)C3CC3)c2O[C@@H]1CN(C)C	-3
C[C@H](CO)N1C[C@H](C)[C@@H](CN(C)S(=O)(=O)c2ccc(F)cc2)Oc2ccc(NS(C)(=O)=O)cc2C1=O	32
C=CCNC(=O)[C@H]1[C@@H]2C(=O)O[C@@H](c3ccccc3)[C@@H](c3ccccc3)N2[C@@H](c2ccc(OCCO)cc2)[C@]12C(=O)Nc1ccc(C#CC3=CCCCC3)cc12	43
N#CC1=C(N)C(C#N)(C#N)C2(C(=O)N(Cc3ccccc3)c3ccccc32)C2CCCC=C12 (stereo unspecified)	127*
C=CCN1C(=O)[C@@]2(O[C@@H](CCn3cc(CCO)nn3)[C@H]([Si](C)(C)c3ccc(OC)cc3)[C@H]2C)c2ccccc21	27
C[C@]1(C(=O)NC2CC2)c2ccccc2C(=O)N(Cc2cc(C(F)(F)F)cc(C(F)(F)F)c2)[C@H]1c1ccc(CO)cc1	4
Cc1noc(C)c1NC(=O)N(C)C[C@H]1Oc2ccc(NC(=O)CCN3CCOCC3)cc2CC(=O)N([C@@H](C)CO)C[C@H]1C	-3
CCOc1ccc(NC(=O)C(C)Sc2ccccn2)cc1 (stereo unspecified)	5
C[C@H]1CN([C@@H](C)CO)C(=O)Cc2cc(NS(=O)(=O)c3ccccc3)ccc2O[C@@H]1CN(C)S(=O)(=O)c1ccc(Cl)cc1	19
C[C@H](CO)N1C[C@H](C)[C@@H](CN(C)C)Oc2ccc(NS(=O)(=O)c3ccccc3)cc2C1=O	-2
CC1(C)CC(=O)C2=C(C1)N(Cc1ccco1)C(=O)NC2(C(F)(F)F)C(F)(F)F	3
COCCOC(=O)N1C(=O)[C@@]2(c3cc(C#CC4=CCCCC4)ccc31)[C@H](C(=O)N1CCc3cc(OC)c(OC)cc3C1)[C@H]1C(=O)O[C@H](c3ccccc3)[C@H](c3ccccc3)N1[C@@H]2c1ccc(O)cc1	9
COc1ccc(S(=O)(=O)Nc2cccc3c2O[C@@H](CN(C)CC2CC2)[C@H](C)CN([C@@H](C)CO)C3=O)cc1	23
O=C(COc1ccc(F)cc1)Nc1cc(Cl)ccc1C(=O)O	-2
O=C(NCCCN1CCN(c2ccccc2[N+](=O)[O-])CC1)Nc1ccccc1F	7
Cc1ccc(-c2nsc(SCC(N)=O)n2)cc1	-3
SMILES	ROS inducer
O=C(CCCCCCC(=O)N/N=C/c1ccc(CO)o1)NO	-6
C[C@@H]1CN([C@H](C)CO)C(=O)Cc2cc(NS(C)(=O)=O)ccc2O[C@@H]1CN(C)Cc1ccc(-c2ccccc2)cc1	-4
COc1ccc(/C=C2\OC(=S)N(C)C2=O)cc1	-6
O=C(NN1C(=O)/C(=C\c2cccnc2)SC1=S)c1ccccc1	79*
Cc1ccc(S(=O)(=O)N(C)C[C@@H]2Oc3ccc(NC(=O)Nc4c(C)noc4C)cc3CC(=O)N([C@H](C)CO)C[C@@H]2C)cc1	-2
COCCOC(=O)N1C(=O)[C@@]2(c3ccccc31)[C@H](C(=O)N1CCc3cc(OC)c(OC)cc3C1)[C@H]1C(=O)O[C@H](c3ccccc3)[C@H](c3ccccc3)N1[C@@H]2c1ccc(O)cc1	185*
